# Results filed as inconclusive are left out. Where a call stands in place of a potency, no number is given. The source made the active and inactive calls. Calls follow the shape of the dose curve; as a rule, active = well fitted inhibition curve with a large enough effect; inconclusive = small, poorly fitted or top-dose-only effect; inactive = flat fitted curve, though single readings scatter.
# Test system: CRL-7250
# Assay: qHTS assay to identify novel small-molecules to repurpose for Merkel cell carcinoma treatment (AID 1296009); also: nearly all actives have a fitted effect of over 60% in size
# Settings: MCC and control cell lines, CellTiter-Glo viability, 72 h; series mostly up to 92 µM
# Text: MCC is a rare and aggressive neuroendocrine skin cancer with limited treatment options. Approximately 80% of MCCs have the Merkel cell polyomavirus (MCPyV) DNA integrated into the host genome (virus-positive: VP-MCC) and viral oncogenes drive oncogenesis. The remaining MCCs are virus-negative (VN-MCC) and are caused by UV mutagenesis. To identify novel treatments for VP-MCC and/or VN-MCC we screened three VP-MCC cell lines (WAGA, MKL-1, MKL-2), three VN-MCC cell lines (MCC-13, MCC-26, UISO), and four immortalized, non-transformed control cell lines (HaCaT, HEK293T, CRL7250, NIH-3T3) against ~2,400 compounds in the NCGC Pharmaceutical Collection (NPC) and ~1,900 compounds in the Mechanism Interrogation PlatE (MiPE). Using cell viability as a readout (CellTiter-Glo assay) we found both overlapping and distinct drugs that can be repurposed for the treatment of VP-MCC and VN-MCC.
# A high-throughput screen was conducted in 1536-well white flat bottom plates (Corning) on a Kalypsys robotic system. Cell lines WAGA, MKL-1, MKL-2, MCC-13, MCC-26, UISO, HaCaT, HEK293T, CRL7250, and NIH-3T3 were screened against 2 small molecule annotated drug libraries NPC and MIPE in dose response (8 and 11 pt. respectively) measuring cell viability after 72 hours of incubation. […] A 1,536 pintool (Kalypsys) was used to transfer 23 nL of compound in DMSO to the 1,536-well assay plates. After 72 hr incubation at 37 degree celsius, 2.5 uL of CellTiter-Glo (Promega) was dispensed into each well using a BiorapTR. Plates were incubated at room temperature for 10 min, transferred to a ViewLux (PerkinElmer) and the luminescence was recorded using an exposure time of 2 seconds. Relative luminescence units (RLUs) were normalized to in-plate controls (no cells as a positive (cytotoxicity) control, DMSO as negative control) and the normalized data was processed using NCATS in-house software.
SMILES,outcome,Potency
NC[C@@H]1O[C@@H](O[C@@H]2[C@@H](O[C@@H]3O[C@H](CO)[C@@H](O)[C@H]3O)[C@H](O)[C@@H](N)C[C@H]2N)[C@@H](N)[C@H](O)[C@H]1O,inactive [at 9.27 µM],–
O=C(Nc1ccccc1Br)NC1CCN(c2ccc(C(F)(F)F)cn2)C1 (stereo not given),–,inactive
CON=C(C(=O)N[C@@H]1C(=O)N2C(C(=O)OCOC(=O)C(C)(C)C)=C(C=Cc3scnc3C)CS[C@H]12)c1csc(N)n1,–,inactive
COC(=O)[C@@]1(O)C=CC[C@@H]2[C@@]3(C)C[C@@H](c4ccoc4)OC(=O)[C@H]3CC[C@]21C,–,inactive
NC1=N[C@H]2[C@H](CS[C@H]2CCCCC(=O)O)N1,–,inactive
CC[C@H](NC(=O)[C@H](C)NC)C(=O)N1C[C@@H](O)C[C@H]1Cc1c(-c2[nH]c3cc(F)ccc3c2C[C@H]2C[C@H](O)CN2C(=O)[C@H](CC)NC(=O)[C@H](C)NC)[nH]c2cc(F)ccc12,–,inactive
CN(C)c1ccccc1CN1CCCN(Cc2ccccc2N(C)C)C1c1ccncc1,–,inactive
CC(C)CC(=O)NCCn1cc(C(=O)O)c(=O)cc1C(O)c1ccccc1 (stereo not given),–,inactive
CC(/C=C/C1(O)C(C)(C)CC(O)CC1(C)O)OC1OC(CO)C(O)C(O)C1O (stereo not given),–,inactive
CCC/C=C/C(=O)O[C@H]1CC(C)(C)CC2[C@@]13[C@H](O)C[C@]1(C)[C@@]2(CCC2[C@@]4(C)CC[C@H](O[C@@H]5O[C@H](C(=O)O)[C@@H](O)[C@H](O[C@@H]6O[C@H](CO)[C@H](O)[C@H](O)[C@H]6O[C@@H]6O[C@@H](C)[C@H](O)[C@@H](O)[C@H]6O[C@@H]6OC[C@](O)(CO)[C@H]6O)[C@H]5O[C@@H]5O[C@H](CO)[C@H](O)[C@H](O)[C@H]5O)C(C)(C)C4CC[C@]21C)O[C@H]3O (stereo not given in full),inactive [at 9.27 µM],–
COc1cc(/C=C/C(=O)O[C@H]2C[C@@H]3C(C(=O)O)=CO[C@@H](O[C@@H]4O[C@H](CO)[C@@H](O)[C@H](O)[C@H]4O)[C@@H]3[C@H]2C)ccc1O,–,inactive
O=C(O)CC1(O)C(=O)Nc2ccccc21 (stereo not given),–,inactive
Cc1onc(-c2ccccc2)c1C(=O)N[C@@H]1C(=O)N2[C@@H]1SC(C)(C)[C@@H]2C(=O)O,–,inactive
CC1(C)CC[C@]2(C(=O)O)CC[C@]3(C)C(=CCC4[C@@]5(C)CC[C@H](O[C@H]6O[C@H](C(=O)O)[C@@H](O)[C@H](O[C@@H]7O[C@H](CO)[C@H](O)[C@H](O)[C@H]7O)[C@H]6O)C(C)(C)C5CC[C@]43C)[C@@H]2C1 (stereo not given in full),inactive [at 9.27 µM],–
Nc1ncnc2ccccc12,–,inactive
C=CC1C(OC2OC(CO)C(O)C(O)C2O)OC=C2C(=O)N3C(C(=O)O)Cc4c([nH]c5ccccc45)C3CC21 (stereo not given),–,inactive
CCNC(=O)Nc1ccc2ncc(Nc3ccc(C)cc3)nc2n1,–,inactive
CC(=O)O[C@@H]1CC2C(C)(C)C(=O)C=C[C@]2(C)C2CC[C@@]3(C)[C@H](c4ccoc4)OC(=O)[C@H]4O[C@]43[C@@]21C (stereo not given in full),–,inactive
C/C=C(\C)C(=O)OC[C@H]1O[C@@H](O[C@H]2[C@@H](O[C@H]3O[C@H](CO)[C@@H](O)[C@H](O)[C@H]3O[C@@H]3O[C@H](CO)[C@@H](O)[C@H](O)[C@H]3O)O[C@H](COC(=O)/C(C)=C/C)[C@@H](O)[C@@H]2O)[C@H](O)[C@@H](O)[C@@H]1O,inactive [at 9.27 µM],–
COc1ccc2cc([S+]([O-])Cc3ncc(C)c(OC)c3C)nc2c1,–,inactive

SMILES,outcome,Potency
CCC(CC)CC1(C(=O)Nc2ccccc2SC(=O)C(C)C)CCCCC1,–,inactive
C=C1CC[C@@H]2[C@](C)(CO[C@@H]3O[C@H](CO)[C@@H](O)[C@H](O)[C@H]3O)CCC[C@@]2(C)[C@@H]1CCC1=CCOC1=O,–,inactive
C=C1CC[C@H]2[C@@](C)(CCC(OC3OC(CO)C(O)C(O)C3O)[C@@]2(C)CO)C1C(=O)CC1=CCOC1=O (stereo not given in full),–,inactive
CC(=O)OC[C@]12[C@H](OC(C)=O)C(=O)[C@@H]3[C@@H](O)[C@@]14O[C@@]3(C)COC(=O)c1cccnc1[C@@H](C)[C@H](C)C(=O)O[C@@H]([C@H](OC(C)=O)[C@@H]2OC(C)=O)[C@]4(C)O,–,inactive
CC(=O)OCC1(O)CCC2C(COC3OC(CO)C(O)C(O)C3OC(=O)/C=C/c3ccc(O)cc3)=COC(OC(=O)CC(C)C)C21 (stereo not given),–,inactive
COc1cc(S(C)(=O)=O)ccc1Nc1nc2ccc(-c3ccc(NC(=O)[C@H](C)c4ccc(F)cc4)cc3)cn2n1,–,inactive
CCCN(CCC)[C@@H]1CCc2ccc3[nH]c(C#N)cc3c2C1,–,inactive
c1ccc(C(OC2CCN(CCCc3nn[nH]n3)CC2)c2ccccc2)cc1,–,inactive
CC1=C2C[C@@]3(C)[C@@H](CCC[C@@H]3C)C[C@@]2(O)OC1=O,–,inactive
CC1CCC2(C(=O)O)CCC3(C)C(=CCC4C5(C)CCC(OC(=O)/C=C/c6ccccc6)C(C)(C)C5CCC43C)C2C1C (stereo not given),–,inactive
CC1(C)C2CCC1(C)C(OC(=O)C(O)(CC(=O)O)CC(=O)O)C2 (stereo not given),–,inactive
COc1ccc(CCN(C)CCCOc2nsc(-c3ccccc3)n2)cc1OC,–,inactive
COc1cc(NC(=O)c2ccc(-c3ccc(Cl)cc3)o2)cc(OC)c1,–,inactive
CC1(C)CC=C(c2cnc3ccccc3c2)c2cc(C(=O)Nc3ccc(C(=O)O)cc3)ccc21,–,inactive
O=S(=O)(NC1CCC(c2cc(F)ccc2F)(S(=O)(=O)c2ccc(Cl)cc2)CC1)C(F)(F)F (stereo not given),–,inactive
CCCCOc1ccc(C(=O)Nc2ccc(F)cc2F)cc1,–,inactive
CCc1cccc(CC)c1-n1c(C=C(C)C)c(C(=O)N2CCNCC2)cc(-c2nc(-c3ccc(C(F)(F)F)cc3)cs2)c1=O,–,inactive
COC(=O)c1c(CC=C(C)C)c(OC2OC(CO)C(O)C(O)C2O)c2ccccc2c1OC1OC(CO)C(O)C(O)C1O (stereo not given),–,inactive
CN(C)C(=O)[C@H](O)[C@H](Cc1ccccc1)NC(=O)c1cc2cc(Cl)ccc2[nH]1,–,inactive
O=C(O)C[C@H]1CCC(=O)[C@@H]1C/C=C\CCO,–,inactive
